In PubChem BioAssay:
Active and inactive are the calls of the source.

Assays:
Albumin (Bos taurus) = Albumin (Bos taurus) (UniProt P02769); assay: bovine serum albumin binders on microarray, profiling panel, artefact control for SMM control protein annotation, biochemical, small-molecule microarray, Alexa647 label, 635/667 nm fluorescence (AID 1118); settings: BSA-A647 binding, fluorescence 635 nm, higher = more signal;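 further: score merges 667 nm emission intensity and signal-to-noise per printed compound spot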
Chain of Albumin (Bos taurus) (P02769 whole entry, looked up): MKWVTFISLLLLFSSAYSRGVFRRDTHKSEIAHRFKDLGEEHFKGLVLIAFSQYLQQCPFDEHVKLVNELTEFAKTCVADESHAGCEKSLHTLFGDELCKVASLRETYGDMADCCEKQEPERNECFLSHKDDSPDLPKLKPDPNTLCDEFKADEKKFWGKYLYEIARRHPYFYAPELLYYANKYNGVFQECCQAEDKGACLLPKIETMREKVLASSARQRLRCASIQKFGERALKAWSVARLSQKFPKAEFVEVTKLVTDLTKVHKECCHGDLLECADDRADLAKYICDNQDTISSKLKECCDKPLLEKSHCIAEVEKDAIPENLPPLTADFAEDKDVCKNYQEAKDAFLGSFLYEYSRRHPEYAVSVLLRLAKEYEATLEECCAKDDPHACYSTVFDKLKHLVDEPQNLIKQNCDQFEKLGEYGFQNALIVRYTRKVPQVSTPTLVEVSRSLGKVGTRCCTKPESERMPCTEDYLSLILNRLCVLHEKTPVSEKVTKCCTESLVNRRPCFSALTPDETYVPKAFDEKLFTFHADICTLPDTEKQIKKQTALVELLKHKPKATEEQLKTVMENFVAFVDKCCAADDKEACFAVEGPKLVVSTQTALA

[1] = small-molecule microarray binders of probe aXIP, primary screen, biochemical, NeuroSMM set, 635/667 nm fluorescence (AID 1119); settings: higher = more signal, called active from +8 up or from −8 down;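 further: probe is the protein aXip251-270 applied at 1 µg/mL to compound-printed slides; binding of probe to printed compounds measured as 667 nm fluorescence plus signal to noise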
[2] = small-molecule binders of probe aNOTCH3, primary screen, biochemical, small-molecule microarray, 635/667 nm fluorescence (AID 1120); settings: higher = more signal;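 further: probe is a biotin-tagged antibody raised against NOTCH3 rather than NOTCH3 protein; score merges spot fluorescence near 667 nm with spot signal to noise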
[3] = small-molecule binders of probe aNOTCH2, primary screen, biochemical, small-molecule microarray, 635/667 nm fluorescence (AID 1121); settings: higher = more signal;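 further: score merges feature fluorescence read at 667 nm with its signal to noise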
[4] = target: Carbonic anhydrase 2 (Homo sapiens) (UniProt P00918); assay: CAII small-molecule binders, profiling panel, biochemical, small-molecule microarray, Alexa647-labelled CAII (AID 1122); settings: CAII-A647 binding fluorescence, higher = more signal
[5] = COS7 lysate on small-molecule microarray, probe aHis, 635 nm (AID 1123); settings: COS7 cell lysate, fluorescence, higher = more signal;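 further: z-score combines 667nm fluorescence intensity with signal-to-noise per printed compound spot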
[6] = compound binding in COS7 lysate, probe aLAP1, primary screen, cell lysate, small-molecule microarray (AID 1124); settings: probe aLAP1, fluorescence, higher = more signal;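 further: lysate comes from COS7 cells expressing LAP1 and is applied at 0.3 µg/mL; score merges spot fluorescence near 667 nm with signal-to-noise over triplicate slides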
Sam68 (KHDRBS1) = assay: Sam68 small-molecule binders, primary screen, biochemical, small-molecule microarray, 635 nm fluorescence (AID 1125); settings: small-molecule microarray binding, higher = more signal;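 further: score merges 667 nm channel intensity with signal to noise over triplicate slides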
[7] = system: Chordin-like protein 2 (CHRDL2); assay: CHRDL2 small-molecule binders, primary screen, biochemical, small-molecule microarray, 635 nm fluorescence (AID 1126); settings: small-molecule microarray binding, fluorescence 635 nm; higher = more signal;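 further: printed compound slides probed with Chrdl2 protein at 4 µg/mL for 1 h at 4 C; score merges 667 nm emission intensity with signal to noise over three replicate slides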
[8] = target: Concanavalin-A (Canavalia ensiformis) (UniProt P02866); assay: ConA small-molecule binders, primary screen, artefact control for SMM control protein annotation, biochemical, small-molecule microarray, Alexa647 label, 635 nm (AID 1127); settings: ConA-A647 binding fluorescence, higher = more signal;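 further: z combines 667 nm emission intensity with signal-to-noise across three replicate slides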
Chain of Concanavalin-A (Canavalia ensiformis) (P02866 whole entry, looked up): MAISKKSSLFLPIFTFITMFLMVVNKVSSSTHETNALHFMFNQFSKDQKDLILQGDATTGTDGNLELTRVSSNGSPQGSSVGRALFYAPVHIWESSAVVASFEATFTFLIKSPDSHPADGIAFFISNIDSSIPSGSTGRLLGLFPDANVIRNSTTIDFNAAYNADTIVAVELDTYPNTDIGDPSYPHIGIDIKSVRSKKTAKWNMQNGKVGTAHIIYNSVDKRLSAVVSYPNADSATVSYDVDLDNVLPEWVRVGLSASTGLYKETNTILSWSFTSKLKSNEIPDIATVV

[9] = anti-His antibody binders, primary screen, artefact control for SMM control protein annotation, biochemical, small-molecule microarray, 635 nm fluorescence (AID 1128); settings: anti-His Alexa647 antibody binding, higher = more signal;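 further: score merges feature fluorescence with signal-to-noise for each printed compound spot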
[10] = system: Human papillomavirus type 1a E7 protein (residues 1-88); assay: HPV1a E7 small-molecule binders, primary screen, biochemical, small-molecule microarray, residues 1-88, 635 nm (AID 1129); settings: small-molecule microarray binding, fluorescence 635 nm; higher = more signal
[11] = target: Focal adhesion kinase 1 (Homo sapiens) (UniProt Q05397); assay: small-molecule microarray binders of FAK, primary screen, biochemical, 635/667 nm fluorescence, BSA, DTT (AID 1130); settings: PTK2 binding, 635 nm fluorescence, higher = more signal;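 further: composite of spot emission at 667 nm and signal to noise over triplicate slides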
Chain of Focal adhesion kinase 1 (Homo sapiens) (Q05397 whole entry, looked up): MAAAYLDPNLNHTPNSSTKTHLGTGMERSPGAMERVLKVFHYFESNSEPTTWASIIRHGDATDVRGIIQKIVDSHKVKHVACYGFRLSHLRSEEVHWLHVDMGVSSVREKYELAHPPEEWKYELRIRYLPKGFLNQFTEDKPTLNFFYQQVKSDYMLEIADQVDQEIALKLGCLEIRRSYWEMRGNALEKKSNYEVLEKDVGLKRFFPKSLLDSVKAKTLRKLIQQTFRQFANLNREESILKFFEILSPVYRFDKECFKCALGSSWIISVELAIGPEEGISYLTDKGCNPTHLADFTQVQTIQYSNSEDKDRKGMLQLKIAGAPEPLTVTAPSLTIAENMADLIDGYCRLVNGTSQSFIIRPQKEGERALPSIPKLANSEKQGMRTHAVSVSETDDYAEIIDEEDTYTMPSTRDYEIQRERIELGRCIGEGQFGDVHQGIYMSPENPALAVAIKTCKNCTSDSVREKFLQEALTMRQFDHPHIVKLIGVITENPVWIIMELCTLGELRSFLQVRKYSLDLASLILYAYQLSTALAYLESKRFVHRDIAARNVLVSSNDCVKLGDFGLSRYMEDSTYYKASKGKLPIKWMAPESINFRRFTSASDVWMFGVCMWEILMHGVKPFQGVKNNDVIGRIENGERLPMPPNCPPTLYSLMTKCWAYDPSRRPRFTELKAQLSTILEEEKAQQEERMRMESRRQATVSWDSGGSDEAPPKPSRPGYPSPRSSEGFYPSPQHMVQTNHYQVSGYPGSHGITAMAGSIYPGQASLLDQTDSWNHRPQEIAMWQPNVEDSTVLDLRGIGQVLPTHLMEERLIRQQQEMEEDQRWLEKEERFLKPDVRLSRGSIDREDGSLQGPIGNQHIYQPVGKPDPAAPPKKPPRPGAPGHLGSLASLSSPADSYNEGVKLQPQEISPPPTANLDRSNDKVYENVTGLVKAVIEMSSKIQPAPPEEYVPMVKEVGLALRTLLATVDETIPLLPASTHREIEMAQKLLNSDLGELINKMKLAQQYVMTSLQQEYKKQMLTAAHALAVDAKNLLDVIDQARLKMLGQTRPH

[12] = system: Fibrinogen (Alexa647-labelled); assay: fibrinogen binders on compound microarrays, profiling panel, artefact control for SMM control-protein annotation, biochemical, small-molecule microarray, 635/667 nm fluorescence (AID 1131); settings: fibrinogen-A647 binding fluorescence, higher = more signal;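 further: z-score merges 667 nm fluorescence with per-spot signal-to-noise over triplicate slides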
[13] = target: Follistatin (Homo sapiens) (UniProt P19883); assay: follistatin binders on small-molecule microarrays, primary screen, biochemical, small-molecule microarray, 635/667 nm fluorescence (AID 1132); settings: FST binding, 635 nm fluorescence, higher = more signal
Chain of Follistatin (Homo sapiens) (P19883 whole entry, looked up): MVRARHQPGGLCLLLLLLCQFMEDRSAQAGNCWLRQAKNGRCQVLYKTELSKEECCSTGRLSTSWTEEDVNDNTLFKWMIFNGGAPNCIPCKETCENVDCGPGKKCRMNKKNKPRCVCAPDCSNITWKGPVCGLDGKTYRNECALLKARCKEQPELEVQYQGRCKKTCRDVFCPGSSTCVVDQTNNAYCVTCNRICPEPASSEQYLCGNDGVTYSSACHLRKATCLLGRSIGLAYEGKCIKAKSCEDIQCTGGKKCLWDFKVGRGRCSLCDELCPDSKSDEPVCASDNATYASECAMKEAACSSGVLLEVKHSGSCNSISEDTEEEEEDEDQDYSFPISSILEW

[14] = target: Fibroblast growth factor 2 (Homo sapiens) (UniProt P09038); assay: FGF2 binders on small-molecule microarrays, primary screen, biochemical, small-molecule microarray, 635/667 nm fluorescence (AID 1133); settings: small-molecule microarray binding, FGF2, fluorescence 635/667; higher = more signal
Chain of Fibroblast growth factor 2 (Homo sapiens) (P09038 whole entry, looked up): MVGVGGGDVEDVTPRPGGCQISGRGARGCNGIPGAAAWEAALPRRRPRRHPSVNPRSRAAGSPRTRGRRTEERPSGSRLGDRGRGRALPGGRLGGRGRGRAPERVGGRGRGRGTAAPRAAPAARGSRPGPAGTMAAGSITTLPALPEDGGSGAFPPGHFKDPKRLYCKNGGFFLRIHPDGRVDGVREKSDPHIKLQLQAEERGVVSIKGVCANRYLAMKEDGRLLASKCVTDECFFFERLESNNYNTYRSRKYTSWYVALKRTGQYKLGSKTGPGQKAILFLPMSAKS

[15] = mitochondrial membrane potential change in A549 cells, profiling panel, cell-based, JC-1 fluorescence, basal, 24 h, 100 nL (AID 1138); settings: higher = more signal;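 further: A549 lung adenocarcinoma cells under basal conditions with no added stimulus; test concentration not given here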
Lefty1 = Lefty1 binders on small-molecule microarrays, primary screen, biochemical, small-molecule microarray, 635/667 nm fluorescence (AID 1139); settings: small-molecule microarray binding, fluorescence 635/667; higher = more signal
[16] = system: wheat germ agglutinin (Triticum aestivum), Alexa647-labelled; assay: wheat germ agglutinin binders on compound microarrays, profiling panel, artefact control for SMM control-protein annotation, biochemical, small-molecule microarray, 635/667 nm fluorescence (AID 1140); settings: WGA-A647 binding, 635 nm fluorescence, higher = more signal;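 further: score merges 667 nm feature emission with signal to noise over triplicate slides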
[17] = target: Luciferin 4-monooxygenase (Photinus pyralis) (UniProt P08659); assay: firefly luciferase enzyme inhibitors, primary screen, biochemical, luminescence, purified enzyme, 2006 set (AID 1141); settings: SteadyGlo luminescence, 30 min, higher = more signal, called active from +8 up or from −8 down;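 further: cell-free assay with purified firefly luciferase at 100 ng per well in PBS; test concentration not given here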
Chain of Luciferin 4-monooxygenase (Photinus pyralis) (P08659 whole entry, looked up): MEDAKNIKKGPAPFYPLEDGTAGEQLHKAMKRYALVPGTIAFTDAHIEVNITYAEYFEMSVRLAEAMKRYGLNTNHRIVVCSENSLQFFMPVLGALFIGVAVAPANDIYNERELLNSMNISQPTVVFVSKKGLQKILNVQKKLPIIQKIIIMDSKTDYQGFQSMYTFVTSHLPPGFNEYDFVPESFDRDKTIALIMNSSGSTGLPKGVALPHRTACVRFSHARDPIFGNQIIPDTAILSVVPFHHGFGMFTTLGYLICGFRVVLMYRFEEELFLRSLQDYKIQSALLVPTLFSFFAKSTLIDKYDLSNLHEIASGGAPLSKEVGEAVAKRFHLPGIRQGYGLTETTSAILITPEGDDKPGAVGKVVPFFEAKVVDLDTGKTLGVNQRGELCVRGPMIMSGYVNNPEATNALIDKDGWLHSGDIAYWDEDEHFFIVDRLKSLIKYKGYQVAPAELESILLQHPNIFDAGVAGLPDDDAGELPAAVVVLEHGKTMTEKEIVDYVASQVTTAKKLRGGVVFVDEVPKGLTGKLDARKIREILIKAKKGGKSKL

Row | Compound | composite z-score (Albumin (Bos taurus)) | composite Z-score [1] | composite z-score [2] | composite z-score [3] | composite z-score [4] | composite z-score [5] | composite z-score [6] | composite z-score (Sam68 (KHDRBS1)) | composite z-score [7] | composite z-score [8] | composite z-score [9] | composite z-score [10] | composite z-score [11] | composite z-score [12] | composite z-score [13] | composite z-score [14] | z-score [15] | composite z-score (Lefty1) | composite z-score [16] | z-score [17]
1 | COCC(=C=CC[C@@H](O)c1ccccc1OCCO)C[C@@H](O)COCc1ccccc1 | 0.521 | 0.418 (inactive) | 0.779 | 0.365 | 0.73 | 2.22 | 1.04 | 1.04 | -0.463 | 0.244 | 0.477 | 1.01 | -0.134 | 0.357 | 0.403 | 0.456 | 1.8 | 0.317 | 1.05 | -2.4 (inactive)
2 | C[N+](C)(C)CCCC[C@@H]1NC(=O)[C@@H]2C[C@H](C(=O)O)[C@H](c3cccc(OCCO)c3)N2C1=O | -1.33 | 1.31 (inactive) | -0.324 | 0.0022 | 0.49 | 0.64 | 0.303 | -0.0913 | 0.451 | 1.02 | 0.0065 | -0.586 | -0.466 | -1.46 | 1.45 | 1.5 | 1.08 | 0.135 | 0.218 | -1.99 (inactive)
3 | C=C(CCCC)/C(=C/C[C@H](OC(=O)c1ccncc1)c1ccc(CO)o1)c1cc(C(=O)OC)ccc1OC | 0.572 | 0.243 (inactive) | 0.201 | -0.0534 | 0.609 | 1.38 | 0.51 | 1.31 | 0.487 | 1.02 | 0.872 | 1.19 | -0.0174 | 0.826 | 0.899 | 1.08 | -0.648 | 1.28 | 1.04 | -1.19 (inactive)
4 | COCCOC(=O)N1C(=O)[C@@]2(c3cc(C#CCCO)ccc31)[C@H](c1ccc(OCCO)cc1)N1[C@H](c3ccccc3)[C@H](c3ccccc3)OC(=O)[C@H]1[C@@H]2C(=O)N1CCc2cc(OC)c(OC)cc2C1 | -0.627 | 0.443 (inactive) | 0.0893 | -0.0731 | 0.239 | 1.06 | 1.48 | 1.31 | 0.559 | 1.08 | 1.2 | 1.19 | 0.81 | 0.249 | 1.22 | 1.11 | -0.633 | 1.08 | 0.0877 | -0.856 (inactive)
5 | CCOC(=O)C1=CCC(c2cccc(Cl)c2)O1 (stereo not given) | 0.581 | -0.214 (inactive) | 0.0357 | -0.0651 | 0.181 | 0.389 | -0.064 | 0.609 | -0.384 | 0.16 | 0.433 | 0.54 | -0.192 | 0.2 | -0.0085 | -0.505 | -1.14 | -0.0196 | 0.225 | 1.7 (inactive)
6 | CCOC(=O)C1=CC[C@@H](c2ccccc2)N(S(=O)(=O)c2ccc(C)cc2)[C@H]1C=C(C)C | 0.856 | 0.325 (inactive) | 0.31 | -0.0209 | 0.491 | 2.14 | 0.149 | 1.3 | 0.542 | 0.947 | 0.875 | 1.22 | 0.503 | 0.911 | 0.97 | 0.481 | 2.58 | 0.811 | 0.546 | 2.12 (inactive)
7 | COC(=O)c1ccc(OC)c(/C=C\CC(CCc2ccccc2)OC(=O)c2ccncc2)c1 (stereo not given) | -0.805 | 0.302 (inactive) | -0.26 | -0.225 | 0.388 | 0.721 | 0.863 | 0.0029 | 1.52 | -0.363 | 0.499 | -0.235 | -0.21 | -0.358 | 1.45 | 1.23 | 1.38 | 1.01 | 0.334 | -0.912 (inactive)
8 | C=CCNC(=O)[C@H]1[C@@H]2C(=O)O[C@@H](c3ccccc3)[C@@H](c3ccccc3)N2[C@@H](c2ccc(O)cc2)[C@]12C(=O)N(C(=O)OCCOC)c1ccc(C#CC3(O)CCCCCC3)cc12 | 0.624 | 0.282 (inactive) | 0.207 | -0.0519 | 0.39 | 1.08 | -0.0714 | 1.23 | -0.233 | 0.915 | 1.23 | 1.18 | 0.737 | 0.485 | 0.759 | 0.678 | 1.14 | 0.218 | 0.764 | -0.991 (inactive)
9 | COC(=O)[C@]1(Cc2ccccc2CN=[N+]=[N-])N=C(c2ccc(OCCCO)cc2)O[C@@H]1c1ccccc1CN=[N+]=[N-] | -0.204 | -0.206 (inactive) | -0.0984 | -0.0079 | 0.651 | 1.75 | 0.838 | 0.877 | 0.31 | 0.951 | 1.12 | 1.15 | 0.392 | 0.518 | 1.17 | 0.838 | 1.02 | -0.222 | 0.609 | -1.41 (inactive)
10 | CCC[C@@H]1C[C@@]1(CCC)[C@@H](NC(=O)c1ccco1)c1ccc(Cl)cc1 | -0.638 | -0.392 (inactive) | -0.173 | -0.0324 | -0.464 | -0.241 | -0.0117 | -1.48 | -0.493 | -0.517 | -0.348 | -1.71 | -0.386 | -0.495 | -0.388 | -0.882 | 0.523 | -0.769 | -0.493 | -0.31 (inactive)
11 | COCCOC(=O)N1C(=O)[C@@]2(c3cc(C#Cc4ccc(OC)cc4)ccc31)[C@H](C(=O)N1CCc3cc(OC)c(OC)cc3C1)[C@H]1C(=O)O[C@H](c3ccccc3)[C@H](c3ccccc3)N1[C@@H]2c1ccc(O)cc1 | -0.237 | -0.0164 (inactive) | 0.436 | 0.357 | 0.282 | 0.853 | 0.844 | 1.28 | 0.805 | 1.16 | 1.13 | 1.21 | 0.226 | 0.753 | 1.25 | 1.17 | -0.406 | 0.606 | 0.659 | -1.35 (inactive)
